Compounds with a hit are over-represented: about 7% of the library has one in this group of screens.
a7 integrin act = qHTS for Activators of Integrin-Mediated Alleviation for Muscular Dystrophy | alpha7betagal myoblasts, beta-gal FDG fluorescence, 48 h | Potency, µM (series often up to 38.3 µM), most hits filed as activators | 0.064% of 350,000 active; note: nearly all actives have a fitted effect of over 60% in size
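Alpha7betagal+/- myoblasts (passage 13) were plated 16-24 hr, then exposed to compounds (1:260 dilution of DMSO stock) for 48 hours at 37C. After MPER lysis, β-galactosidase reporter activity was read as FDG fluorescence (ex 480/em 540) after 30 minutes.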
S2 tox = Viability Counterscreen for Primary qHTS for Inhibitors of ATXN expression. S2 cells (HEK-293 line with an ATXN2-luciferase reporter) viability, CellTiter-Fluor protease fluorescence, 24 h. Potency, µM (doses to about 56.7 µM), usual class: cytotoxic. 0.49% of 400,000 active; note: nearly all actives have a fitted effect of over 40% in size
ATXN2 expr inh = Primary qHTS for Inhibitors of ATXN expression. HEK-293 ATXN2-luciferase reporter, luminescence, 24 h. Potency, µM (highest dose often 57 µM), usual class: inhibitors. 0.72% of 360,000 active; note: nearly all actives have a fitted effect of over 55% in size
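ATXN2-luciferase reporter cells (luciferase flanked by upstream and downstream ATXN2 gene portions) were treated 24 h at 37 °C with compounds at up to 57 uM. SteadyGlo luminescence gave expression; GF-AFC fluorescence gave viability.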
DRD3 agonist = qHTS of D3 Dopamine Receptor Agonist: qHTS; D(3) dopamine receptor (Homo sapiens), P35462; D3R DiscoveRx beta-arrestin cells, luminescence, 90 min; max activation, %; 0.58% of 410,000 active; AID 652048, 2013; in the data active = max activation above about 30%
Target sequence (P35462 whole entry, looked up): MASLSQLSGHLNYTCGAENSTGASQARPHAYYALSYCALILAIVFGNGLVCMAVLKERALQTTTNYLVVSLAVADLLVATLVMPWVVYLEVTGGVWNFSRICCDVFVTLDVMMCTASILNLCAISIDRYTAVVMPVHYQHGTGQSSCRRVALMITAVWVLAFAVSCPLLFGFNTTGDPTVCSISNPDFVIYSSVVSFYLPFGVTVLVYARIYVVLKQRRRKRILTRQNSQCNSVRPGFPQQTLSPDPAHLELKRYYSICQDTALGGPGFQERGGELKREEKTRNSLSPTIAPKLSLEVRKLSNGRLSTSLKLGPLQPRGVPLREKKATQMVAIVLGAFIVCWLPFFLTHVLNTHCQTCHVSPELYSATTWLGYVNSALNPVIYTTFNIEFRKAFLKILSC
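Cells at 1500/well, incubated overnight, then treated with pinned compounds (dopamine as control) for 90 min at 37 degrees C. DiscoveRx reagent added for 30 - 60 minutes at room temperature; luminescence read.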
D3 antag = qHTS of D3 Dopamine Receptor Antagonist: qHTS; max response, negative = inhibition, %; D3R cells, DiscoveRx beta-arrestin luminescence, antagonist mode; active compounds read low; 2.5% of 360,000 active; D(3) dopamine receptor (Homo sapiens), P35462; in the data active = max response below about -50%; inconclusive = no clear call, values can overlap the other calls
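Cells plated overnight at 1500 cells/well, then exposed to library compounds with dopamine controls for 90 minutes at 37 degrees C. DiscoveRx reagent added for 30–60 minutes at room temperature; luminescence read, quantitative HTS format.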
IL-1B inflam inh = qHTS for Inhibitors of Inflammasome Signaling: IL-1-beta AlphaLISA Primary Screen; THP-1 LPS/ATP IL-1B secretion, AlphaLISA, 16 h; active compounds read low; AID 743279, 2014; activity change, % at 57.5 µM; 4.7% of 360,000 active; in the data active = activity change below about -50%; inconclusive = mostly about -30% to -49%
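THP-1 cells pretreated 1 hr with compounds (up to 57.5 uM final), then stimulated with LPS (250 ng/mL final) plus ATP (1.25 mM final); secreted IL-1B measured by AlphaLISA after 16 hr, decreased signal indicating inhibition.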
Of the large screens only hits and unclear results are named; the others gave an inactive call; ! = repeats disagree. Unless noted, calls come from the whole dose curve; as a rule, active = well fitted curve in the direction sought with a large enough effect; inconclusive = small, poorly fitted or top-dose-only effect, or another doubt; inactive = no such curve, though single readings can be large; an effect the other way counts as inactive or inconclusive.

CC(=O)N1CCc2cc(C(=O)CN3CCN(c4ccccc4F)CC3)ccc21	D3 antag -65.4
CC1CN(C(=O)COC(=O)c2cc3ccccc3cc2O)CC(C)O1 (centres undefined)	a7 integrin act inconclusive
CC(=O)c1cccc(NC(=O)CN2C(=O)COc3ccc(Cl)cc32)c1	D3 antag -94
Cc1cccc(OC(=O)c2cn(C)nc2C(F)(F)F)c1C	none
CCN1CCN(C(=O)c2ccc3c(c2)N(Cc2cccc(Cl)c2)C(=O)c2ccccc2S3(=O)=O)CC1	none (no result: a7 integrin act, S2 tox, ATXN2 expr inh, D3 antag, IL-1B inflam inh)
Cc1ccc(Cl)cc1NC(=O)C1CCC(CNS(=O)(=O)c2cccc3nsnc23)CC1 (centres undefined)	none (no result: a7 integrin act, D3 antag, IL-1B inflam inh)
O=C1CCC(/C=C/c2ccccc2)=NN1Cc1ccc(Cl)c(Cl)c1	IL-1B inflam inh inconclusive
Cc1ccc(/C=C/c2ccc(=O)n(Cc3ccc(F)cc3)n2)cc1	none
Cc1cc(NCCN(C)C)n2nc(-c3cccs3)cc2n1	S2 tox inconclusive, IL-1B inflam inh -100
COc1ccccc1CCC(=O)Nc1ccc(OC)c(S(=O)(=O)N2CCCCC2)c1	none
COCc1ccc(CN2CCC(N3CCC(C(=O)N4CCCC4)CC3)CC2)o1	none
CCc1ccc([C@@H]2CC=C(C(=O)O)[C@H](c3ccc(F)cc3)N2S(=O)(=O)c2ccc(C)cc2)cc1	D3 antag -52
COc1ccc(C(=O)N2CCCC2)cc1	none
Cc1sc2ncnc(SCC(=O)N3CCN(C(=O)c4ccco4)CC3)c2c1C	IL-1B inflam inh -54
CCC(=O)NC(=S)NNC(=O)c1ccc(NC(=O)c2ccccc2)cc1	S2 tox inconclusive (no result: ATXN2 expr inh)
O=S(=O)(/N=S1\CC=CCN1S(=O)(=O)c1ccccc1)c1ccccc1 (centres undefined)	IL-1B inflam inh -86
Cc1ccc(C2NC(=O)c3sc(=S)n(-c4ccccc4)c3N2)cc1 (centres undefined)	D3 antag inconclusive
N#Cc1nc(Cl)c(Cl)c(NN)c1Cl	IL-1B inflam inh -54.1
O=C(NC1CCCCC1)Oc1cc2oc(=O)sc2cc1Br	none
Cc1cc(Nc2ccccc2O)c2ccccc2n1	IL-1B inflam inh -63
Nc1nc(SCC(=O)O)[nH]c(=O)c1NC(=O)c1ccccc1F	none
Cc1ccc(NS(=O)(=O)c2cccc(C(=O)NCC(c3cccs3)N(C)C)c2)cc1 (centres undefined)	S2 tox inconclusive
CC(O)CNCCCOc1ccccc1OCc1ccccc1 (centres undefined)	IL-1B inflam inh -52
Clc1cccc(CNc2ncnc3c2nc2n3CCCC2)c1	none (no result: a7 integrin act, S2 tox, ATXN2 expr inh, D3 antag, IL-1B inflam inh)
O=C(c1ccc2ccccc2c1)C1CCCN(C(=O)c2noc3c2CCCC3)C1 (centres undefined)	ATXN2 expr inh inconclusive, IL-1B inflam inh -71.5
COc1ccc(NC(=O)N(C)[C@H]2C[C@H]3c4[nH]c5ccc(-c6cccc(C)c6)cc5c4CCN3C[C@H]2[C@H](C)O)cc1	ATXN2 expr inh 25µM (no result: S2 tox)
CCOc1ncccc1C(=O)OCC(=O)Nc1ccc(-c2nc3ccc(C)cc3s2)cc1	none
Clc1ccc(CONc2ncnc3nonc23)c(Cl)c1	ATXN2 expr inh inconclusive, IL-1B inflam inh -76
CCOC(=O)CN(C(=O)CSc1nnc2c(n1)[nH]c1ccc(F)cc12)c1ccccc1	D3 antag -59.9, IL-1B inflam inh inconclusive
O=[N+]([O-])c1cccc(-n2cc3ccc([N+](=O)[O-])cc3n2)c1	none
Cc1cc(C)nc(NS(=O)(=O)c2ccc(NC(=O)c3cccc(N4C(=O)CCC4=O)c3)cc2)n1	D3 antag -59
Cc1ccc(-c2c[n+](Cc3cccc(Cl)c3)c3n2CCC3)cc1	S2 tox inconclusive, ATXN2 expr inh inconclusive, IL-1B inflam inh -81
Cc1ccc(C(=O)N2CCN(c3ccc(NC(=O)c4ccc(Br)o4)cc3)CC2)cc1	IL-1B inflam inh -86.3
COc1cc(OC)cc(C(=O)Nn2cnnc2)c1	none
N#CCSc1nnc(-c2sc3ccccc3c2Cl)o1	IL-1B inflam inh -93.5
O=C1OC(N2CCN(Cc3ccccc3)CC2)c2ccccc21 (centres undefined)	none
O=C(CSc1nc2[nH]ncc2c(=O)n1-c1ccccc1)c1ccc2c(c1)OCCO2	IL-1B inflam inh -54
OCCN(CCO)CC(O)CN1c2ccccc2Sc2ccccc21 (centres undefined)	none (no result: ATXN2 expr inh)
O=C1C=C(C#Cc2ccc(Oc3ccccc3)cc2)C[C@@H](c2ccc(F)cc2)C1	ATXN2 expr inh inconclusive, IL-1B inflam inh -80 (no result: S2 tox)
Cc1cc(Br)c(NC(=O)COC(=O)CSc2nnc(-c3ccc(Cl)cc3)o2)c(Br)c1	none
FC(F)(F)c1cc(CCN2CCNC[C@H]2Cc2cccc3ccccc23)cc(C(F)(F)F)c1	S2 tox 40µM, ATXN2 expr inh inconclusive, IL-1B inflam inh -105
COc1ccc(C(CNC(=O)C(C)Oc2ccc(Br)cc2)N2CCOCC2)cc1 (centres undefined)	D3 antag -69
CCOC(=O)C1CCN(C(=O)CSC2=NCCS2)CC1	none
CCc1ccccc1NC(=O)c1cc(-c2cccs2)on1	none
Cc1cc(OCCOCCNCc2ccccc2)ccc1C(C)C	IL-1B inflam inh -63.2 (no result: ATXN2 expr inh)
O=C(CN1C(=O)S/C(=C\C=C\c2ccccc2)C1=O)Nc1cccc(O)c1	IL-1B inflam inh -110
Cc1ccc(O)c(NC(=O)c2cc(C)no2)c1	none
CCN(CC)CCn1c2c(c(SCC(=O)Nc3nc(C)cs3)nc1=O)CCC2	S2 tox inconclusive, IL-1B inflam inh -69
CCCCC(C)(O)C/C=C/[C@H]1[C@H](O)CC(=O)[C@@H]1CCCCCCC(=O)OC (some centres undefined)	none (no result: a7 integrin act, S2 tox, ATXN2 expr inh, D3 antag, IL-1B inflam inh)
Cc1ccc(C(C(=O)NC(C)(C)C)N(CCCN2CCOCC2)C(=O)c2ccc(-c3ccccc3)[nH]2)o1 (centres undefined)	none (no result: ATXN2 expr inh)
CCOc1ccc(NC(=O)c2nc(S(=O)(=O)Cc3ccccc3F)ncc2Cl)cc1	none (no result: a7 integrin act, S2 tox, ATXN2 expr inh, D3 antag, IL-1B inflam inh)
CC(C)CC1Nc2ncnc(N3CCOCC3)c2N(Cc2ccc(Cl)cc2)C1=O (centres undefined)	none
CC(C)(C)c1cc(C(=O)N/N=C/c2cc3c(cc2Br)OCO3)n[nH]1	D3 antag -88
Cn1nc([N+](=O)[O-])nc1S(C)(=O)=O	S2 tox inconclusive, ATXN2 expr inh inconclusive, IL-1B inflam inh -100.9
O=C(Nc1cccc2ncccc12)c1ccc(Br)c([N+](=O)[O-])c1	IL-1B inflam inh -108.2

Screening results from PubChem BioAssay.
